Experimental findings from PubChem BioAssay AID504861 (Broad Institute, 2011) are described below.

SMILES strings stand for the structures. Hit rate of the full screen: of about 1,200 compounds, about 290 (24%) were called active. Another 3% or so got no clear call; they are omitted.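 The calls were made as follows: active = compounds lowering cell viability signal with fitted half-maximal concentration at most ten times their highest tested concentration; inconclusive = flat fit with 30 to 70% signal loss, or poor fit; inactive = the rest.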 A selection follows. Entries with a potency or affinity are not part of this list.

A short description of this assay: HEK293T cell viability reduction, dose response, cytotoxicity control for LMP1 NF-kB inhibitor project, CellTiter-Glo luminescence, cherry-picks (AID 504861). The note with it: CellTiter-Glo ATP luminescence, 48 h; series mostly up to 26 µM. Background: Cellular ATP, detected with luciferase, serves as a proxy for viable cell number.
Regarding `Cc1cccc(Cn2cc(SCC(=O)Nc3nccs3)c3ccccc32)c1`, the outcome was inactive.

On to `O=C1/C(=C/c2cccnc2)SC(=S)N1Cc1ccco1`, for which the result was inactive.

For the compound `CCOc1ccc(-c2nc(CSCC(=O)NCc3ccco3)c(C)o2)cc1`, the outcome was inactive.

For `CCOC(=O)c1ccc(NC(=S)N2CCSC2c2ccc(OC)cc2)cc1` (stereo not drawn), the compound was classed as inactive.

Regarding `Cc1ccc(/C=C/C(=O)C2C(=O)c3ccccc3C2=O)cc1`, the call was inactive.

With `Cc1ccc(C(=O)NCCc2cccs2)cc1`, the call was inactive.

With `Cc1cc(C)n(C2CCCCC2OC(=O)c2ccccc2F)n1` (stereo not drawn), the call was inactive.

As to `CNC(=S)Nc1ccc2nc(C)c(C)nc2c1`, the compound was classed as inactive.

Turning to `Cc1cc(=O)[nH]c(N=N/C(=N/Nc2ccccc2C)c2ccccc2)n1`, the result was inactive.

As for `O=C(Nc1ccc(Br)cc1)C1CC(O)CN1C(=O)OCc1ccccc1` (stereo not drawn), the outcome was inactive.

With `O=C(O)CCc1nc(-c2ccc(Cl)cc2)no1`, the call was inactive.

For `Cn1c(-c2ccccc2)cnc1SCC(=O)N1CCCCC1`, the compound was classed as inactive.

Turning to `NC(=O)c1sc2nc3c(c(-c4cccs4)c2c1N)CCCCC3`, the compound was called inactive.

With `O=C(N/N=C/c1cccnc1)c1cc(-c2cccs2)nc2ccccc12`, the call was inactive.

On to `O=C(CN1C(=O)c2ccccc2C1=O)NNC1=NS(=O)(=O)c2ccccc21`, for which the call was inactive.

On to `COc1ccc(-n2nc(C(=O)c3cccs3)cc(-c3nc4ccccc4[nH]3)c2=N)cc1`, for which the outcome was inactive.

In the case of `O=C(Nc1nnc(N2CCCCCC2)s1)c1cc(-c2ccc(Br)cc2)on1`, the compound was called inactive.

Take `Cc1ccccc1N(C(=O)c1snc(C(N)=O)c1N)C(C(=O)NC1CCCCC1)c1ccc(O)cc1` (stereo not drawn): the call was inactive.

For `Cc1cc(NC(=O)c2ccc3c(c2)OCCO3)no1`, the call was inactive.

On to `CSc1nc2cc3c(cc2n1C(=O)c1ccc(C)cc1)OCCO3`, for which the compound was classed as inactive.

As for `C/C(=N\Nc1ccc(C(F)(F)F)cc1[N+](=O)[O-])C(C)C`, the compound was called inactive.

As for `Nc1ccccc1SC1CC(=O)N(c2ccccc2Cl)C1=O` (stereo not drawn), the outcome was inactive.

As to `Cc1cccc(Nc2nc(Cl)ncc2F)c1C`, the call was inactive.

In the case of `Cc1ccnc(SCCn2c(N3CCN(c4ccccc4)CC3)nc3c2c(=O)[nH]c(=O)n3C)n1`, the call was inactive.

For `O=C(NCCCN1CCCCC1)c1ccc2c(c1)NC(=O)c1ccccc1S2`, the outcome was inactive.

Turning to `COc1ccc(-c2cc3nc(-c4ccccc4)cc(N4CCCC(O)C4)n3n2)cc1` (stereo not drawn), the call was inactive.

As to `O=C(N/C(=C/c1ccc(Br)cc1)C(=O)N1CCOCC1)c1ccc(Br)o1`, the outcome was inactive.

Consider `COc1cccc(-c2nc(NCc3ccccc3)c3ccccc3n2)c1O`, for which the compound was called inactive.

`O=C(NCCc1ccccc1)c1ccc2nccnc2c1`: the compound was classed as inactive.

Take `O=C(Nc1ccc(Cl)c(Cl)c1)Nc1nc(-c2ccccc2)cs1`: the outcome was inactive.

`CCc1ccccc1N(CC(=O)NCc1ccco1)C(=O)c1snc(C(N)=O)c1N`: the call was inactive.

Regarding `CCn1c2ccccc2c2cc(NC(=O)c3ccccc3-c3ccccc3C(=O)O)ccc21`, the compound was classed as inactive.

On to `CCN(CC)Cc1cc(Nc2ccnc3cc(Cl)ccc23)ccc1O`, for which the call was inactive.

As to `O=S(=O)(c1ccc2c(c1)C(=NO)c1cc(S(=O)(=O)N3CCCCC3)ccc1-2)N1CCCCC1`, the call was inactive.

On to `Nc1nc(N)nc(-c2cc(Cl)ccc2Cl)n1`, for which the compound was called inactive.

For the compound `CCCc1cc(=O)c2c(O)ccc(OC)c2o1`, the compound was classed as inactive.

Consider `CC1CCC(NC(=O)CC2Oc3ccccc3NC2=O)CC1` (stereo not drawn), for which the compound was classed as inactive.

In the case of `O=S(=O)(c1ccccc1)N1CCN(c2cc(-c3ccccc3)nc3ncnn23)CC1`, the outcome was inactive.

With `COc1ccccc1NC(=O)C(=O)N/N=C(\C)CC(=O)Nc1ccccc1C(F)(F)F`, the result was inactive.

With `Cn1cccc1CC(=O)NNC(=S)Nc1ccccc1Cl`, the outcome was inactive.

On to `CC(C)(C)n1nc(-c2ccc(F)cc2)c2c(N)ncnc21`, for which the outcome was inactive.

Consider `CCc1nnc(NC(=O)c2cc(S(=O)(=O)N3CCN(CC)CC3)ccc2Cl)s1`, for which the compound was classed as inactive.

For `COc1ccc(CCC(=O)Nc2ccc(C)c([N+](=O)[O-])c2)cc1`, the result was inactive.

On to `CN(C)S(=O)(=O)c1cccc(NC(=O)c2n[nH]c(=O)c3ccccc23)c1`, for which the compound was called inactive.

For the compound `CCc1ccc(-c2nnn(CCC(=O)OC)n2)cc1`, the call was inactive.

Regarding `Oc1cccc(/C=N/NC(=S)NCCN2CCOCC2)c1O`, the compound was called inactive.

On to `Cc1ccc(C(=O)Nc2cccc(C(=O)N/N=C/c3ccccc3F)c2)cc1`, for which the outcome was inactive.

On to `COc1ccccc1C1(CC(=O)O)CCOC(C)(C)C1` (stereo not drawn), for which the outcome was inactive.

`CCCN1C(=O)C2(SC(NC(C)=O)=NN2C(C)=O)c2cc(C)cc(C)c21` (stereo not drawn): the result was inactive.

On to `COc1ccc(OC)c2c1sc(=NC(=O)c1ccco1)n2C`, for which the outcome was inactive.

`Cc1ccc(NC(=S)Nc2cccc(S(=O)(=O)Nc3c(C)n(C)n(-c4ccccc4)c3=O)c2)cc1`: the result was inactive.

As to `Cc1ccc(C)c(S(=O)(=O)N2CCN(C(=O)c3ccc(C)s3)CC2)c1`, the outcome was inactive.

Turning to `O=C(Cn1ccc(C(F)(F)F)n1)Nc1cccc(S(=O)(=O)N2CCCCC2)c1`, the call was inactive.

In the case of `Cc1ccc(S(=O)(=O)N[C@H](C(=O)N2CCC(C(=O)N[C@@H](CC(=O)O)C(=O)O)CC2)C(C)C)cc1`, the compound was called inactive.

As for `C=CCn1c(C)c(C(C)=O)c(N2CCN(C(c3ccccc3)c3ccccc3)CC2)nc1=S`, the call was inactive.

Take `COC(=O)c1ccc(COc2ccccc2/C=C/C(=O)c2ccc(OCC(=O)O)cc2)cc1`: the call was inactive.

Take `COc1ccccc1OCc1ccc(C(=O)c2ccccc2)cc1`: the compound was called inactive.

For the compound `COc1cccc(C(=O)N2CCN(c3nc4cc(C)cc(C)c4cc3C#N)CC2)c1`, the outcome was inactive.

As for `Cc1ccc(N2CCN(C3=NC(=O)/C(=C\c4cn[nH]c4-c4ccccc4)S3)CC2)cc1`, the outcome was inactive.

For `Cc1cnc(NC(=O)c2ccc(OCC3CCCO3)cc2)s1` (stereo not drawn), the call was inactive.

As for `O=C(CSc1nnc(NC(=O)c2ccc3c(c2)OCO3)s1)NCc1ccco1`, the result was inactive.

Consider `COc1ccc(C(=O)N(CN2CCCC2=O)c2cc(C)on2)cc1OC`, for which the compound was called inactive.

Consider `COc1ccc(/C=C\C(=O)NCc2ccc3c(c2)cc(C)n3C)cc1OC`, for which the result was inactive.

As to `O=C(C[n+]1ccccc1)N/N=C/c1ccc(O)cc1`, the outcome was inactive.

`CCCCNC(=S)Nc1ccc([N+](=O)[O-])cc1`: the outcome was inactive.

In the case of `O=C(CCN1CCC(c2ccccc2)C1)c1ccc2c(c1)OCCO2` (stereo not drawn), the outcome was inactive.

For the compound `CC(=O)Nc1ccc(OCCCNC(=O)c2c(-c3ccccc3)noc2C)cc1`, the result was inactive.

`CC(C)c1ccc(OCc2cccc(C(=O)N/N=C/c3cccnc3)c2)cc1`: the outcome was inactive.

With `O=C(CCc1ccccc1Cl)N1CCN(S(=O)(=O)c2ccccc2)CC1`, the result was inactive.

For `O=C(O)c1ccc(N/N=C/c2cc3cc4c(cc3nc2Cl)OCCO4)cc1`, the compound was called inactive.

`O=C(Cc1cccc2ccccc12)Nc1ccc(-c2cc3ccccc3oc2=O)cc1`: the compound was called inactive.

As to `NC(=O)N/N=C/c1ccc(N2CCOCC2)s1`, the call was inactive.

With `CC1(C)CC(NS(=O)(=O)c2ccc(F)cc2)CC(C)(C)N1`, the compound was called inactive.

As to `O=[N+]([O-])c1ccc(N2CCN(Cc3cccc([N+](=O)[O-])c3)CC2)cc1`, the call was inactive.

Consider `O=c1[nH]c(=O)n([C@H]2C[C@H](O)[C@@H](CO)O2)cc1F`, for which the compound was called inactive.

Consider `c1ccc(-c2nnc(-c3ccccn3)s2)nc1`, for which the compound was classed as inactive.

Turning to `Cc1c(NC(=O)c2cccc(NC(=O)COc3ccccc3C#N)c2)c(=O)n(-c2ccccc2)n1C`, the compound was called inactive.

As to `Cc1ccc(C(=O)Nc2cccc(C(=O)O)c2)cc1S(=O)(=O)N1CCCCC1`, the call was inactive.

For the compound `COc1ccc(C=NNc2nc3ccccc3s2)cc1`, the call was inactive.

For the compound `Cc1nc(Nc2nc3ccccc3o2)nc2c1CCC2`, the result was inactive.

On to `Cc1cccc(C)c1Nc1nc2ccccc2o1`, for which the call was inactive.

With `CC1CCCN(C(=O)COC(=O)c2n[nH]c3ccccc23)C1` (stereo not drawn), the outcome was inactive.

For the compound `COc1c(S(=O)(=O)N2CCN(c3ccc(F)cc3)CC2)ccc(Cl)c1Cl`, the call was inactive.

As for `CC(=O)c1ccc(-c2nc3c4ccccc4ccn3c2C(C)=O)o1`, the result was inactive.

Turning to `Cc1nn(-c2ccccc2)c(Cl)c1C1C(C#N)=C(N)Oc2n[nH]c(C)c21` (stereo not drawn), the result was inactive.

On to `CCCCN(c1ccccc1)c1ncnc(N)c1[N+](=O)[O-]`, for which the outcome was inactive.

With `CN1CCN(CCOc2ccc(Cc3ccccc3)cc2)CC1`, the outcome was inactive.

Consider `OC(CCCN1CCCCC1)(c1ccccc1)c1ccccc1`, for which the compound was called inactive.

With `COc1ccc(/C=C/C(=O)OCC(=O)NCc2ccco2)cc1OC`, the result was inactive.

As to `NNC(=O)c1cccc(COc2ccc3c(c2)CCC3)c1`, the outcome was inactive.

In the case of `O=c1c([N+](=O)[O-])cn(Cc2ccccc2)c(=O)n1Cc1ccccc1`, the outcome was inactive.

For the compound `O=C1CSC(=S)N1Cc1ccccc1`, the call was inactive.

On to `CCOC(=O)C1=C(O)/C(=C/c2ccc(CNC(=O)C(=O)Nc3ccc(C)cc3)o2)N=C1C`, for which the result was inactive.

Turning to `O=C1CN(C(=O)c2ccc(F)c(S(=O)(=O)N3CCOCC3)c2)c2ccccc2N1`, the call was inactive.

For `COC(=O)[C@H](C)[C@H]1C[C@]1(C)[C@H](NC(=O)OCc1ccccc1)c1ccccc1`, the result was inactive.

Consider `Clc1ccccc1C1=Nn2c(nnc2-c2ccncc2)SC1`, for which the compound was called inactive.

Consider `Cc1cc(N/N=C\c2ccc(Br)cc2)nc(-n2nc(C)cc2C)n1`, for which the compound was called inactive.

With `COc1ccc(S(=O)(=O)N2CCN(C(=S)NCC3CCCO3)CC2)cc1OC` (stereo not drawn), the outcome was inactive.

In the case of `Oc1c(N=NC(=S)Nc2ccccc2F)c2ccccc2n1Cc1ccccc1Cl`, the call was inactive.

Regarding `COc1ccc(C2=NN(C(=O)CSC3=NN4CCCC(=O)N=C4S3)C(c3cccc(OC)c3OC)C2)cc1` (stereo not drawn), the outcome was inactive.

Take `O=C(NC1=NCCS1)c1cc2ccccc2o1`: the compound was classed as inactive.

`O=C(O)[C@@H]1[C@H]2C[C@H]3c4[nH]c5ccccc5c4CCN3C[C@@H]2CC[C@@H]1O`: the result was inactive.

Consider `Cc1ccnc(NC(=O)c2ccc(C(=O)c3ccccc3)cc2)c1`, for which the outcome was inactive.

For the compound `Cc1ccnc(NC(=O)c2ccc(OCC3CCCO3)cc2)c1` (stereo not drawn), the compound was classed as inactive.

Consider `COc1ccc(C(c2c(C)n(C)n(-c3ccccc3)c2=O)c2c(C)n(C)n(-c3ccccc3)c2=O)c(OC)c1OC`, for which the result was inactive.

As to `CCCNC(=O)N1CCN(S(=O)(=O)c2ccc(C)c(C)c2)CC1`, the compound was called inactive.

As to `O=C(CCC(=O)NNC(=O)Nc1cccc(Cl)c1)NCc1ccccc1`, the compound was called inactive.

As to `Cc1cc(NCCCn2ccnc2)n2ncc(-c3ccccc3)c2n1`, the result was inactive.
